This is an account of results in PubChem BioAssay.

Assay [1] can be described thus: optical density shifts of acrAB sulA E. coli – strain DRC41, OD650, 48 h, E. coli filamentation inducer project, primary screen (AID 1152).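 Also: E. coli MC1000 strain DRC41 lacking acrAB efflux pump and sulA.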 The following applies: higher = more signal, called active from +8 up or from −8 down.
Assay [2] in a line: probe aLefty1 binding on compound microarray – biochemical, small-molecule microarray, 635/667 nm fluorescence, primary screen (AID 1153).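 Also: score merges spot fluorescence with signal-to-noise ratio from the scanned slide images.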 The note with it: higher = more signal.
Assay [3] in a line: plasmodial surface anion channel blockers, osmotic lysis – cell-based, P. falciparum Indochina, OD700, 1 h, primary screen (AID 1154). The following applies: P. falciparum Indochina infected RBC osmotic lysis, higher = more signal, called active from +8 up or from −8 down.
The nature of assay [4]: plasmodial surface anion channel blockers, osmotic lysis – cell-based, P. falciparum Indochina, OD700, 2 h, primary screen (AID 1155).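 Also: lysis reports solute entry through the parasite surface anion channel PSAC.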 The following applies: P. falciparum Indochina infected erythrocytes, higher = more signal, called active from +8 up or from −8 down.
The nature of assay [5]: changes in parasitized red cell lysis, either direction – P. falciparum Indochina, OD700, 3 h, PSAC antagonist project, primary screen (AID 1156). The note with it: P. falciparum-infected erythrocytes, osmotic lysis, higher = more signal, called active from +8 up or from −8 down.
Assay [6] can be described thus: plasmodial surface anion channel blockers, osmotic lysis – cell-based, P. falciparum Indochina, OD700, 18 h, primary screen (AID 1157). The note with it: P. falciparum Indochina infected erythrocytes, osmotic lysis OD700, 18 h; higher = more signal, called active from +8 up or from −8 down.
A short description of assay [7]: S6 kinase pathway phospho-S6 level changes – cell-based, A549, cytoblot, luminescence, serum-stimulated, primary screen (AID 1158).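 Also: serum-stimulated A549 lung adenocarcinoma cells; signal is phosphorylated S6 detected by cytoblot immunostaining with HRP secondary.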 The following applies: 5 h, higher = more signal.
Assay [8] addresses NADPH oxidase 2 (Homo sapiens) (UniProt P04839). Nature of the assay: compounds shifting NOX2 Amplex Red fluorescence – cell-based, HEK293-NOX2, PMA-stimulated, NOX inhibitor project, primary screen (AID 1159). Also: test concentration not given here. The following applies: 45 min, higher = more signal, called active from +8 up or from −8 down.
In assay [9] the target is NADPH oxidase 4 (Homo sapiens) (UniProt Q9NPH5). Nature of the assay: compounds shifting NOX4 Amplex Red fluorescence – cell-based, HEK293-NOX4, tetracycline-induced, NOX inhibitor project, primary screen (AID 1160). The following applies: HEK293-NOX4, Amplex Red H2O2 fluorescence, 45 min; higher = more signal, called active from +8 up or from −8 down.
NADPH oxidase 4 (Homo sapiens), sequence (Q9NPH5 whole entry, looked up): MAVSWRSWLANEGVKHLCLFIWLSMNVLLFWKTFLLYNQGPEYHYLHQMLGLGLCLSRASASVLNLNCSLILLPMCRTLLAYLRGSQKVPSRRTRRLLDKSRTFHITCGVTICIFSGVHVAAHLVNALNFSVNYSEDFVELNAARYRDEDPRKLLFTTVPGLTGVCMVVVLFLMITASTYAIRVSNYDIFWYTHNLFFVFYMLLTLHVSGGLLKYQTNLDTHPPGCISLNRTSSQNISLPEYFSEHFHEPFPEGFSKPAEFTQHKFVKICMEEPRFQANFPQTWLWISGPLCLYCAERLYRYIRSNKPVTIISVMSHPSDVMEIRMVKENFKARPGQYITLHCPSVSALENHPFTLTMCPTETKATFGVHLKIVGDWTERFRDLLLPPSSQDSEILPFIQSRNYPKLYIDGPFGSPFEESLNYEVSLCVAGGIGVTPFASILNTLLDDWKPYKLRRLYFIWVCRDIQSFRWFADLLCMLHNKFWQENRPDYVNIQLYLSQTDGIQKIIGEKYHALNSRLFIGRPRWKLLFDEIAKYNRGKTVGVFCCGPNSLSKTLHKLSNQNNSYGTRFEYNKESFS
For assay [10], the target named is NADPH oxidase 5 (Homo sapiens) (UniProt Q96PH1). In words: compounds shifting NOX5 Amplex Red fluorescence – cell-based, HEK293-NOX5, NOX inhibitor project, primary screen (AID 1161). The note with it: HEK293-NOX5, ionomycin, 45 min, higher = more signal.
NADPH oxidase 5 (Homo sapiens), sequence (Q96PH1 whole entry, looked up): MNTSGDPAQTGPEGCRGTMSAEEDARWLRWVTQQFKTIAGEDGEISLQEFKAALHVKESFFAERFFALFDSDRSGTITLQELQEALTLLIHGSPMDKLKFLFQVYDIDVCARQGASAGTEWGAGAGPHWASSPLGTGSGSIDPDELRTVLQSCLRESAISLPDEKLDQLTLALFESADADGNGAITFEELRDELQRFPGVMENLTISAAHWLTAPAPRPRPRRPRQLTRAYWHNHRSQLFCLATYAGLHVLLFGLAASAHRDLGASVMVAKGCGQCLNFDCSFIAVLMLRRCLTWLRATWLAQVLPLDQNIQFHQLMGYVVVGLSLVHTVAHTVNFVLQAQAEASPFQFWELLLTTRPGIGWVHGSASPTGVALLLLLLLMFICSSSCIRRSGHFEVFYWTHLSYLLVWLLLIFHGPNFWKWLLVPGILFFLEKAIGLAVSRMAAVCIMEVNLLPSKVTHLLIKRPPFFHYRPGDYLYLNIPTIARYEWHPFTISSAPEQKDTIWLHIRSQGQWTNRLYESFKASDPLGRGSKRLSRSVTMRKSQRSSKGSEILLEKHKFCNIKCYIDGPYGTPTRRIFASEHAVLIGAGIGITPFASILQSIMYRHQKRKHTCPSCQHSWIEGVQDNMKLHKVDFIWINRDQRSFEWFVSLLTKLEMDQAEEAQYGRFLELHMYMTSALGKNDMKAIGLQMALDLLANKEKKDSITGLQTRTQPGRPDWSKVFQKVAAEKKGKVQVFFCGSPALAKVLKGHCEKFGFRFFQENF
Assay [11] can be described thus: compound effects on lung adenocarcinoma cell viability – A549, calcein-AM fluorescence, 48 h, basal, profiling panel (AID 1162). Also: test concentration not given here. The following applies: higher = more signal.
Assay [12] in a line: compound effects on differentiated 3T3-L1 adipocyte viability – cell-based, 3T3-L1 adipocytes, calcein-AM fluorescence, 48 h, basal, profiling panel (AID 1163). Also: test concentration not given here. The following applies: 3T3-L1 adipocytes viability, higher = more signal.
Assay [13] in a line: compound effects on hepatocellular carcinoma cell viability – HepG2, calcein-AM fluorescence, 48 h, basal, profiling panel (AID 1164). Also: test concentration not given here. The note with it: higher = more signal.
Assay [14] can be described thus: compound effects on multiple myeloma cell viability – MM1S, calcein-AM fluorescence, 48 h, basal, profiling panel (AID 1165).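 Also: viability of MM1S multiple myeloma cells under basal unstimulated conditions; test concentration not given here.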 The note with it: higher = more signal.
Assay [15] in a line: calcein-AM signal in unstimulated myeloma cells – cell-based, calcein-AM fluorescence, 48 h, PK04 Diversity Set, profiling panel (AID 1166).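 Also: cells grown under basal conditions without added stimulus; test concentration not given here.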 The following applies: RPMI8226 myeloma viability, higher = more signal.
Assay [16] in a line: JC-1 mitochondrial signal, unstimulated HepG2 cells – cell-based, JC-1 fluorescence, 24 h, 100 nL compound, profiling panel (AID 1167). Also: test concentration not given here. The note with it: HepG2 mitochondrial potential, higher = more signal.
A short description of assay [17]: JC-1 mitochondrial signal, unstimulated adipocytes – cell-based, JC-1 fluorescence, 3T3-L1 adipocytes, 24 h, 100 nL compound, profiling panel (AID 1168). Also: test concentration not given here. The note with it: JC-1 mitochondrial fluorescence, higher = more signal, called active from +8 up or from −8 down.
Assay [18] is described as follows: JC-1 mitochondrial signal, unstimulated myeloma cells – cell-based, JC-1 fluorescence, RPMI8226, 24 h, 100 nL compound, profiling panel (AID 1169). Also: test concentration not given here. The note with it: JC-1 mitochondrial potential fluorescence, higher = more signal.
The nature of assay [19]: JC-1 mitochondrial signal, unstimulated MM1S myeloma – cell-based, JC-1 fluorescence, 24 h, 100 nL compound, profiling panel (AID 1170). Also: test concentration not given here. The note with it: MM1S mitochondrial potential, higher = more signal.
Assay [20] in a line: resazurin metabolic signal in A549 cells – cell-based, resazurin fluorescence, 24 h, PK04 Diversity Set, profiling panel (AID 1171). Also: test concentration not given here. The note with it: A549 viability, higher = more signal, called active from +8 up or from −8 down. On the technique in general: Alamar Blue is a resazurin reagent that responds to reducing activity.

Structures are written as SMILES. The source made the active and inactive calls.

NADPH oxidase 2 (Homo sapiens), sequence (P04839 whole entry, looked up): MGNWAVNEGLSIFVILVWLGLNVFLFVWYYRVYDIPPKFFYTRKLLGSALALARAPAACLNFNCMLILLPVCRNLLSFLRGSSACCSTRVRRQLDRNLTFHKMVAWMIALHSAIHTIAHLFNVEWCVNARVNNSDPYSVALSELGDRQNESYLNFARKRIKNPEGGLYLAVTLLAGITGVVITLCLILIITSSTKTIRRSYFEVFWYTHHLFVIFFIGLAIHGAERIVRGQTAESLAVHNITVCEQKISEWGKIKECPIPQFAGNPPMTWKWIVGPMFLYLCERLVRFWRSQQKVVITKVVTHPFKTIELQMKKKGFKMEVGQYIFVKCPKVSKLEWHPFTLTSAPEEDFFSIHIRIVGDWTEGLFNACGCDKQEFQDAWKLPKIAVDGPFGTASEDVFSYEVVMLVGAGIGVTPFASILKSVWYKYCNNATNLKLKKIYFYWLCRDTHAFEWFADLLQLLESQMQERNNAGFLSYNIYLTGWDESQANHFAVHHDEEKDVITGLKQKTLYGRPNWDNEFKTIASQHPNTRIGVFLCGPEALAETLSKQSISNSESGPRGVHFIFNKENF

In the case of `COc1ccc(O[C@H]2C=C[C@@H](c3ccccc3)O[C@@H]2COC(=O)CCC(C)=NOC(C)CN2CCCc3nc(C)c(C)cc32)cc1` (stereo not given in full), the z-score is -0.343 (inactive) in assay [1]; 8.59 (active) in [3]; 0.812 (inactive) in assay [4]; 0.54 (inactive) in assay [5]; 0.563 (inactive) in assay [6]; -0.314 in [7]. The z-score in [8] was -2.38 (inactive); in assay [9] it was -0.643 (inactive); in assay [10], -1.35; in assay [11] it was 1.12; in assay [12] it was 0.0929; in assay [13] it was 0.919. The z-score is -1.2 in [14]; -0.63 in [15]; 1.54 in assay [16]; -0.0369 (inactive) in assay [17]; -0.455 in [18]; -1.18 in assay [19]. Further, the z-score in assay [20] is 1.21 (inactive). The composite z-score in [2] worked out at 0.0004.

Consider `COc1cccc([C@H]2Oc3ccc(OC)cc3C(=NOC(C)CN3CCCCc4nc(C)c(C)cc43)[C@@H]2O)c1` (stereo not given in full), for which the z-score was 0.751 (inactive) in assay [1]; 1.82 (inactive) in assay [3]; 0.59 (inactive) in assay [4]; 0.32 (inactive) in assay [5]; 0.342 (inactive) in assay [6]; -0.887 in [7]. Besides, the z-score was -2.44 (inactive) in assay [8]; -0.284 (inactive) in assay [9]; -0.892 in assay [10]; 0.217 in assay [11]; -0.527 in assay [12]; 0.0117 in [13]. Further, the z-score in assay [14] is -1.02; in assay [15] it was -0.836; in [16] it was -0.108; in assay [17], -0.832 (inactive); in assay [18], -0.00251; in [19] it was -0.144. The z-score in assay [20] was -0.565 (inactive). The compound further yielded a composite z-score in assay [2] of -0.103.

Turning to `CCOC(=O)[C@H](CC(C)C)NC(=O)CCC1CC(OC(=O)NCc2cccc3ccccc23)CC2(CCCC(COC(=O)NCc3ccncc3)O2)O1` (stereo not given in full), the z-score is 0.432 (inactive) in assay [1]; 7.59 (inactive) in assay [3]; 1.02 (inactive) in assay [4]; -0.416 (inactive) in assay [5]; 0.42 (inactive) in assay [6]; 0.351 in assay [7]. In addition, the z-score in [8] was 0.402 (inactive); in assay [9], 0.142 (inactive); in assay [10] it was 0.365; in assay [11] it was 0.357; in [12], -0.0315; in assay [13], -0.215. The z-score in assay [14] is -3.43; in [15], -1.8; in assay [16] it was 0.991; in [17], 0.666 (inactive); in assay [18], -0.12; in assay [19], -1.14. In assay [20], the z-score was 0.645 (inactive). The composite z-score in assay [2] is -0.142.

For the compound `C=CC[C@@H]1C=C[C@H](ON=C(C)CCC(=O)OC[C@H]2O[C@H](c3ccccc3)C=C[C@@H]2Oc2ccc(OC)cc2)[C@@H](CO)O1`, the z-score in assay [1] is 0.871 (inactive); in [3] it was 10.9 (active); in [4] it was 1.25 (inactive); in assay [5] it was 1.2 (inactive); in assay [6] it was 0.637 (inactive); in [7], -0.0785. The z-score in [8] was -3.06 (inactive); in assay [9] it was 0.605 (inactive); in [10] it was -2.79; in [11], 1.21; in assay [12], -0.741; in assay [13], -0.403. The z-score is -1.91 in assay [14]; -0.428 in assay [15]; -0.859 in assay [16]; 0.0616 (inactive) in assay [17]; 0.0738 in [18]; -1.02 in assay [19]. Also, the z-score in assay [20] is 0.524 (inactive). This compound yielded a composite z-score in assay [2] of -0.291.
